Data from PubChem BioAssay (NCI).
Compounds without any hit were thinned out: in the full panel of roughly 83,000, 20% have a hit.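 Plates (96-well) were seeded with cells, treated with compound at one concentration, and incubated for 48 hours before percent growth was determined.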 Unmarked numbers belong to inactive results. Activity calls are given as the source filed them. The calls were made as follows: active = growth percent below 10; inactive = the rest.

Legend:
Test in all cases: NCI-60 one-dose screen, 48 h (100 = growth as untreated, 0 = no growth, -100 = all killed)
Conditions in all cases: 10 µM unless noted
NCI-H23 lung = test system: NCI-H23 lung
NCI-H226 lung = test system: NCI-H226 lung
NCI-H322M lung = test system: NCI-H322M lung
HOP-62 NSCLC = test system: HOP-62 NSCLC
NCI-H460 lung = test system: NCI-H460 lung
786-0 renal = test system: 786-0 renal
MDA-MB-231 breast = test system: MDA-MB-231 breast
SF-268 CNS = test system: SF-268 CNS
SF-539 CNS = test system: SF-539 CNS
M14 melanoma = test system: M14 melanoma
UACC-62 melanoma = test system: UACC-62 melanoma
SK-MEL-28 melanoma = test system: SK-MEL-28 melanoma
UO-31 renal = test system: UO-31 renal
OVCAR-5 ovarian = test system: OVCAR-5 ovarian
OVCAR-3 ovarian = test system: OVCAR-3 ovarian
NCI/ADR-RES ovarian = test system: NCI/ADR-RES ovarian
SW-620 colon = test system: SW-620 colon
MCF7 breast = test system: MCF7 breast
KM12 colon = test system: KM12 colon
PC-3 prostate = test system: PC-3 prostate

Structure (SMILES) | growth (NCI-H23 lung) | growth (NCI-H226 lung) | growth (NCI-H322M lung) | growth (HOP-62 NSCLC) | growth (NCI-H460 lung) | growth (786-0 renal) | growth (MDA-MB-231 breast) | growth (SF-268 CNS) | growth (SF-539 CNS) | growth (M14 melanoma) | growth (UACC-62 melanoma) | growth (SK-MEL-28 melanoma) | growth (UO-31 renal) | growth (OVCAR-5 ovarian) | growth (OVCAR-3 ovarian) | growth (NCI/ADR-RES ovarian) | growth (SW-620 colon) [%] | growth (MCF7 breast) | growth (KM12 colon) | growth (PC-3 prostate)
S=P(NC1CCCCC1)(N1CC1)N1CC1 | 110% | 113% | 113% | 101% | 82.8% | 101% | 104% | 98.6% | 107% | 105% | 91.4% | 122% | 94.1% | 104% | 112% | 111% | 96.5 | 89% | 110% | –
COc1cc2c(cc1OC)CN(C)C(C)C2 (stereo not given) | 101% | 96.8% | 106% | 92% | 106% | 101% | 110% | 96% | 105% | 100% | 89.4% | 106% | 93% | 101% | 113% | 101% | 100 | 95.5% | 102% | 97.4%
O=CN1N=C(c2ccc3c(c2)OCO3)CC1c1sc(N(CCCl)CCCl)nc1Cl (stereo not given) | 101% | 95.9% | 75.1% | 93% | 105% | 87.8% | 89.9% | 93.7% | 102% | 102% | 77.5% | 101% | 74.5% | 90.1% | 95.5% | 101% | 92.9 | 88.9% | 93.9% | 88.2%
O=S(=O)(c1ccc(Cl)cc1)C(Cl)(Cl)Cl | 40.6% | 60.8% | 75.2% | 78.5% | 80.4% | 51.8% | 42% | 45.5% | 33.8% | 8.38% (active) | 46.6% | 38.5% | 9.42% (active) | 78.9% | -15.6% (active) | 29% | 24.4 | 23.8% | 23.4% | 49.1%
CC(C)(C)NCC(O)c1ccccc1Cl (stereo not given) | 25% | 45% | 28.3% | 29.3% | 6.76% (active) | 20.9% | 12.8% | 26.6% | 7.78% (active) | -12.8% (active) | 24% | 48.2% | 48.1% | 11% | -25.7% (active) | 85.6% | 22 | – | 3.52% (active) | 18%
Cc1cc(C)nc(C)c1.[Cl][Hg][Cl] | 98.9% | 120% | 91.5% | 102% | 101% | 104% | 118% | 102% | 103% | 97.3% | 95% | 94% | 95.5% | 114% | 108% | 102% | 105 | 82.7% | 96.2% | 95.4%
S=P(Nc1ccccc1)(Nc1ccccc1)c1ccccc1 | 92.5% | 112% | 107% | 90.7% | 103% | 94.6% | 90% | 90.8% | 95.8% | 97.7% | 84.2% | 119% | 87.7% | 99.6% | 103% | 88.3% | 103 | 109% | 102% | 85.9%
CC1=C(SCCC(=O)OCC(=O)NCCC[Te]c2ccccc2)C(=O)c2ccccc2C1=O | -33.6% (active) | -4.17% (active) | -13.3% (active) | -49.1% (active) | -43.1% (active) | 23.2% | -34.5% (active) | -13.1% (active) | -60.3% (active) | -52.4% (active) | 2.51% (active) | -11.4% (active) | -0.644% (active) | -0.604% (active) | -25.6% (active) | -10.5% (active) | 22.1 | 3.85% (active) | 2.96% (active) | -9.1% (active)
C1CNC2CCCC2C1 (stereo not given) | 108% | 98.1% | 104% | 102% | 108% | 105% | 118% | 104% | 102% | 107% | 108% | 111% | 82.5% | 103% | 107% | 109% | 103 | 99.7% | 97% | 101%
ClCCN(CCCl)c1nc(Cl)c(C2CC(c3ccccc3)=NN2c2ccccc2)s1 (stereo not given) | 86.8% | 83.3% | 86.9% | 79.5% | 89.1% | 91.7% | 88.1% | 88.9% | 102% | 92.4% | 60.9% | 98.6% | 72.4% | 99.5% | 99.9% | 103% | 86 | 91.6% | 98.3% | 75.8%
CC(C)C1c2ccc(O)cc2Oc2nc(N)c(C#N)c(N)c21 (stereo not given) | 105% | 93.6% | 93.8% | 92.9% | 107% | 96.1% | 89.9% | 112% | 93.5% | 129% | – | 117% | 89.2% | 104% | 124% | 102% | 115 | 124% | 103% | 92.1%
CC[C@@H](C)/C=C(C)/C=C/C(=O)c1c(O)c(-c2ccc(O)cc2)cn(O)c1=O | 19.6% | -1.76% (active) | 22.5% | 9.35% (active) | 1% (active) | 0.309% (active) | – | -0.607% (active) | 5.1% (active) | -1.25% (active) | -31.6% (active) | 34.7% | -8.98% (active) | – | 25.7% | 1.53% (active) | 20.2 | 15.4% | 23.5% | 37.7%
CNC(C)Cc1ccccc1 (stereo not given) (tested in a mixture with another compound) | 99.2% | 99.5% | 89.2% | 98% | 104% | 102% | 120% | 108% | 99.7% | 103% | 107% | 105% | 82.9% | 88.1% | 104% | 104% | 102 | 97.3% | 99.8% | 92.8%
CC(=O)N1N=C(c2ccccc2)CC1c1sc(N(CCCl)CCCl)nc1Cl (stereo not given) | 85.8% | 89.1% | 90.6% | 90% | 96.2% | 99.7% | 95.3% | 94% | 106% | 101% | 64.5% | 108% | 80% | 98.4% | 96.4% | 99% | 96.8 | 95% | 95.8% | 88.1%
CC(C)CCC[C@@H](C)[C@H]1CC[C@H]2[C@@H]3CC=C4C[C@@H](OC(=O)Cc5ccc(N(CCCl)CCCl)cc5)CC[C@]4(C)[C@H]3CC[C@]12C | 107% | 94.3% | 214% | 105% | 97.8% | 96.7% | 101% | 108% | 94.1% | 108% | 94.4% | 111% | 90% | 98.2% | 112% | 102% | 109 | 99% | 109% | 99.5%
CC1(C)CC2(CC(C)(C)c3cc(O)c(O)cc32)c2cc(O)c(O)cc21 | 108% | 85.7% | 102% | 95.9% | 97.7% | 94% | 91.5% | 88.6% | 98.4% | 98.1% | 83.3% | 97% | 75.2% | 93% | 88.9% | 103% | 95.7 | 94.5% | 94.4% | 90.9%
